Inconclusive results are not listed. Activity calls are given as the source filed them.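 How the source made its calls, unless noted: active means viability loss from added drug above about 55%, and viability with drug at most 40%, in both replicates (limit read from the data, passing the limit was not always enough); inconclusive means both conditions met in only one replicate; inactive means neither replicate meets both conditions.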

A word on the viability: it is a read-out of living cells in per cent, often relative to untreated cells. What is called inhibition is the drop in the measured response relative to a control, in per cent.

Experiment [1] can be described thus: reducers of endogenous Her2 protein level, primary screen, SKBR3 breast tumor cells, AlphaScreen, ATP viability (AID 461;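 active means Her2 level under about 52% in both replicate screens, with viability over 70% of control, limit read from the data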;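 on Her2 level: lower value means less Her2 protein in the cells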;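 on viability: percent of carrier control wells set as 100% viability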). The note with it: 18-24 h, measured here: SKBR3 viability, ATP luminescence, at 10 µM. For orientation: Alpha assays give light when donor and acceptor beads are brought close together.
For experiment [2], the target named is Receptor tyrosine-protein kinase erbB-2 (Homo sapiens) (UniProt P04626). The experiment is described as above. The settings on record: 18-24 h, at 10 µM, stronger effect = lower value.
Chain of Receptor tyrosine-protein kinase erbB-2 (Homo sapiens) (P04626 whole entry, looked up): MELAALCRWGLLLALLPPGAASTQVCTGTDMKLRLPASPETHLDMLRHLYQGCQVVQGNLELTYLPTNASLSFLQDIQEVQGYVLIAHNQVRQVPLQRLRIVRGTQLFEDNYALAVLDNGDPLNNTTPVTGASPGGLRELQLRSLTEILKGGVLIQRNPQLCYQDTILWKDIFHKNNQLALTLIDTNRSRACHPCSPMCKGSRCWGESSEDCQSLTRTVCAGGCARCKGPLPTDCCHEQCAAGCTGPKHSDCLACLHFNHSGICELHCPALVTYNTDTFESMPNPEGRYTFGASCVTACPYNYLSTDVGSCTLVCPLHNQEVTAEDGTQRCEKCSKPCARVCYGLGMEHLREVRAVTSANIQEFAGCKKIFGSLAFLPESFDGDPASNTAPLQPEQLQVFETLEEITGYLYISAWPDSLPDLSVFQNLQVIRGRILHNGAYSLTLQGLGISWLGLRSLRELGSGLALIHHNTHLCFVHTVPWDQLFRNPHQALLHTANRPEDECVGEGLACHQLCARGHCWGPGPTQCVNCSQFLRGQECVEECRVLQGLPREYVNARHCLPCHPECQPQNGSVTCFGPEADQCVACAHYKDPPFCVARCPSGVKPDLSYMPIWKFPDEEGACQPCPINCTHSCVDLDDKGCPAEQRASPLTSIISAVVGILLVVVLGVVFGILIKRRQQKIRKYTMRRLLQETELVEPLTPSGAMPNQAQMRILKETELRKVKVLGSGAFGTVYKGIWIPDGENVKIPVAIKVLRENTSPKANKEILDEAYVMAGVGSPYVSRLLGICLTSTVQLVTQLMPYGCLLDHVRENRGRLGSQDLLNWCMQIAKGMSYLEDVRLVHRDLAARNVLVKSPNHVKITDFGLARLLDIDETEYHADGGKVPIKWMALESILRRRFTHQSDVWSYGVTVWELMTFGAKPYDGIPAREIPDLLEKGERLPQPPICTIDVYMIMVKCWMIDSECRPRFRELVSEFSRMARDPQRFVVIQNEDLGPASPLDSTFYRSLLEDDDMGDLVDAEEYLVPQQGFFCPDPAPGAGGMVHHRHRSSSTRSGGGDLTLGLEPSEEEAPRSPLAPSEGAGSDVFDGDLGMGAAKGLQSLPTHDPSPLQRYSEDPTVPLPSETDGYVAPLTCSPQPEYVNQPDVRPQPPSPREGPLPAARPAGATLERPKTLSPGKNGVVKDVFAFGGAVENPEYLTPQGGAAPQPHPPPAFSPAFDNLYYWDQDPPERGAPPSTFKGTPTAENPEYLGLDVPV
Experiment [3] can be described thus: SK-BR-3 cell growth inhibitors, pilot screen, 24 h, human (AID 572;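 active means viability at or below 10% of carrier control in both of two separate runs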;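 further: compound exposure lasted between 18 and 24 h rather than exactly 24 h; 100% = carrier-treated control wells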). The note with it: SK-BR-3 viability, CellTiter-Glo luminescence, at 10 µM, stronger effect = lower value. (Cellular ATP, detected with luciferase, serves as a proxy for viable cell number.)
Experiment [4] can be described thus: HUVEC growth inhibition – cell-based, human, primary screen (AID 575;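 active means viability at or below 30% in both replicate assays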;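 further: 100% = median of untreated cell wells with 0.1% DMSO on each plate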). The note with it: HUVEC proliferation, CellTiter-Glo luminescence, 72 h; at 10 µM; stronger effect = lower value.
A short description of experiment [5]: growth inhibitors of H69AR lung tumor, primary screen, human, duplicate replicates (AID 580;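 active means viability at or under a set limit in both replicates, limit being median viability minus 3 SD, cut at about 48% in these data, passing the limit was not always enough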;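 further: 100% = mean luminescence of untreated wells and 0% = no signal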). The settings on record: H69AR lung tumor cells viability, ATP luminescence, 72 h; at 10 µM; stronger effect = lower value.
The nature of experiment [6]: reversal of MRP1-mediated doxorubicin resistance, pilot screen, H69AR cells, doxorubicin co-treatment (AID 601). The note with it: CellTiter-Glo, 72 h, at 10 µM; for differential viability (reversal): stronger effect = higher value.
Experiment [7] in a line: 384-well plate pilot, post-Golgi transport modulator project, inhibition of yeast transport mutant growth (AID 636; in the data active means inhibition above about 31%). The note with it: absorbance 615 nm, about 18 h, stronger effect = higher value.
The nature of experiment [8]: growth suppression of yeast trafficking mutant, preliminary HTS, modulators of trafficking downstream of Golgi apparatus project, 1536-format plate, OD 615 nm (AID 637; in the data active means inhibition above about 30%). The settings on record: yeast transport mutant growth, absorbance 615 nm, 18 h; stronger effect = higher value.
The nature of experiment [9]: OD615 S. cerevisiae growth inhibition, permissive medium, pilot counter-assay, permissive growth control for S. cerevisiae lifespan shortening project (AID 705;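 active means growth inhibition above 25% in both replicates, a cutoff set 3 SD above the mean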). The note with it: OD615, 24 h, at 10 µM, stronger effect = higher value.
The nature of experiment [10]: Restrictive medium S. cerevisiae growth inhibition, OD615, pilot screen of yeast lifespan reduction project, restrictive growth control (AID 706;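 active means growth inhibition above a set limit, 3 SD over mean compound inhibition, in both replicates, cut at about 43% in these data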;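 further: modified DeaD lifespan yeast strain shifted to restrictive glucose medium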). The settings on record: OD615, 48 h, at 10 µM, stronger effect = higher value.
Experiment [11] is described as follows: viability gain of MRP-1-high H69AR cells under doxorubicin, pilot screen, MRP-1 activator project, CellTiter-Glo, duplicate (AID 807;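 active means viability increase at or above a cutoff of the median across tested compounds plus 3 SD, cut at about 8.5% in these data, passing the limit was not always enough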;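 further: compound pretreatment 18-22 h then 72 h combined with doxorubicin; 0% = doxorubicin alone and 100% = vehicle without doxorubicin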). The settings on record: H69AR viability with doxorubicin, CellTiter-Glo luminescence; at 10 µM; stronger effect = higher value.
Experiment [12] in a line: growth suppression of beta-catenin knockout HCT116, pilot screen, human colon tumor cells (AID 823;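 active means cell viability at or below a set limit in both duplicate runs, the limit being the all-compound median minus 4 SD, cut at about 23% in these data, passing the limit was not always enough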;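 further: 0% = wells killed by 20 µM Hyamine and 100% = untreated DMSO cell wells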). The note with it: CellTiter-Glo, 60 h, at 10 µM, stronger effect = lower value.
Experiment [13] can be described thus: growth suppression of PTEN-deleted HCT116, pilot screen, cell-based, HCT116 clonal line, CellTiter-Glo (AID 824;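 active means viability at or below 27.92% in each of two runs, the all-compound median minus 4 SD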;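 further: 0% = 20 µM Hyamine control and 100% = vehicle cell control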). The settings on record: 60 h, at 10 µM, stronger effect = lower value.
Experiment [14] in a line: inhibitors of the yeast RAM network, pilot screen, dse1pr::URA3 reporter, 5-FOA selection (AID 869;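 active means inhibition over a set limit, the all-compound mean plus 3 SD, in both replicate runs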;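 further: 0% = DMSO wells with no growth and 100% = 10 µM 1-NA-PP1 with full growth; RAM network block rescues cells from 5-FOA so hits raise OD615 growth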). The settings on record: S. cerevisiae dse1pr::URA3 5-FOA growth, OD615, 2 d; at 10 µM; stronger effect = higher value; strain carries analog-sensitive mutant Cbk1 kinase.
A short description of experiment [15]: RAM signaling pathway blockade in yeast – S. cerevisiae, Pdr1DBD-CYC8 efflux-inhibited sensitized strain, primary screen (AID 1298;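 active means RAM network inhibition above 8.4% in each of two replicates, 3 SD over the compound average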;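 further: 0% = DMSO untreated cells without growth and 100% = 10 µM 1-NA-PP1 full growth; higher means more yeast growth rescued from 5-FOA killing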). The settings on record: S. cerevisiae cbk1-as DSE1-URA3 strain, 5-FOA growth OD615, 2 d; at 50 µM; stronger effect = higher value.
The mark [16] stands for this setting: H69AR cells + 2 uM doxorubicin, measured here: viability with 2 uM doxorubicin, stronger effect = lower value.
The mark [17] stands for this setting: H69AR cells, compound alone cytotoxicity.

Regarding `COc1cccc(C2C(C(N)=O)=C(C)Nc3nc(CCCO)nn32)c1OC` (stereo not given), the viability was 102% in experiment [1]; 102% (inactive) in experiment [3]; 93.8% (inactive) in experiment [4]; 96.4% (inactive) in experiment [5]; 97.5% in experiment [6] (setting [16]); 96.4% in [6] (setting [17]). The viability in experiment [12] is 105% (inactive); in experiment [13], 104% (inactive). In addition, the Her2 level in experiment [2] is 103% (inactive). In addition, the differential viability (reversal) in experiment [6] (H69AR cells + 2 uM doxorubicin) is -1.08% (inactive). The figures for the inhibition in experiment [7], in [8] and in [14] were 0.93% (inactive), -3.67% (inactive) and 0.085% (inactive), respectively. The results for the growth inhibition in experiment [9] and in experiment [10] were -8.7% (inactive) and 14.1% (inactive), respectively. For the same molecule, in experiment [11], the viability increase is -0.88% (inactive). Moreover, the RAM network inhibition in experiment [15] is 0.27% (inactive).

As for `Cc1nc2ccc(S(=O)(=O)NC(C(=O)Nc3nccs3)C(C)C)cc2s1` (stereo not given), the viability in [1] is 87%; in experiment [3] it was 87% (inactive); in experiment [4], 91.6% (inactive); in experiment [5] it was 95.7% (inactive); in [6] (setting [16]), 90.3%; in experiment [6] (setting [17]) it was 95.7%. For the same molecule, the figures for the viability in experiment [12] and in [13] were 101% (inactive) and 104% (inactive), respectively. Further, the Her2 level in [2] is 93% (inactive). For the same molecule, the differential viability (reversal) in experiment [6] (H69AR cells + 2 uM doxorubicin) is 5.42% (inactive). Besides, the results for the inhibition in experiment [7], in experiment [8] and in [14] were 0.13% (inactive), -0.17% (inactive) and 1.99% (inactive), respectively. Besides, the results for the growth inhibition in experiment [9] and in [10] were -5.25% (inactive) and 2.78% (inactive), respectively. In [11], the viability increase was -1.85% (inactive). For the same molecule, in [15], the RAM network inhibition was 1.91% (inactive).

With `CSc1cccc(NC(=O)C2CCN(S(=O)(=O)c3ccc(F)cc3)CC2)c1`, the viability was 77.5% in [1]; 77.5% (inactive) in experiment [3]; 93.7% (inactive) in [4]; 84.4% (inactive) in experiment [5]; 85.3% in experiment [6] (setting [16]); 84.4% in experiment [6] (setting [17]). In addition, the figures for the viability in [12] and in [13] were 64.3% (inactive) and 62% (inactive), respectively. Further, in experiment [2], the Her2 level was 70.5% (inactive). Also, in experiment [6] (H69AR cells + 2 uM doxorubicin), the differential viability (reversal) was -0.92% (inactive). In addition, the results for the inhibition in experiment [7], in experiment [8] and in experiment [14] were -7.57% (inactive), -6.23% (inactive) and 1.71% (inactive), respectively. The figures for the growth inhibition in experiment [9] and in [10] were -1.68% (inactive) and -13.7% (inactive), respectively. Moreover, the viability increase in experiment [11] was -4.63% (inactive). The RAM network inhibition in experiment [15] is 7.8% (inactive).

As to `Cc1cccc(C)c1OCc1nnc(SCC(=O)Nc2ccccc2F)o1`, the viability in [1] was 95.5%; in experiment [3], 95.5% (inactive); in [4], 108% (inactive); in experiment [5] it was 83% (inactive); in experiment [6] (setting [16]), 90.2%; in [6] (setting [17]), 83%. The viability was 98.8% (inactive) in experiment [12] and 98.1% (inactive) in experiment [13]. In addition, the Her2 level in experiment [2] was 101% (inactive). Besides, the differential viability (reversal) in experiment [6] (H69AR cells + 2 uM doxorubicin) was -7.2% (inactive). Besides, the values for the inhibition in [7], in [8] and in experiment [14] were -5.2% (inactive), -5.17% (inactive) and 3.38% (inactive), respectively. The growth inhibition in experiment [9] is -12.4% (inactive); in experiment [10], -9.96% (inactive). Moreover, in [11], the viability increase is -1.03% (inactive). Besides, the RAM network inhibition in experiment [15] was 3.85% (inactive).

Regarding `CCOC(=O)N1CCC(Nc2nc3ccccc3n3cnnc23)CC1`, the viability is 94% in experiment [1]; 94% (inactive) in [3]; 85.8% (inactive) in [4]; 87.1% (inactive) in experiment [5]; 81.9% in [6] (setting [16]); 87.1% in experiment [6] (setting [17]). The viability in experiment [12] is 102% (inactive); in [13], 95.2% (inactive). Moreover, the Her2 level in experiment [2] is 89.5% (inactive). Moreover, the differential viability (reversal) in experiment [6] (H69AR cells + 2 uM doxorubicin) is 5.21% (inactive). Besides, the inhibition was -0.13% (inactive) in experiment [7], 3.17% (inactive) in [8] and 1.23% (inactive) in [14]. Also, the growth inhibition was 0.55% (inactive) in experiment [9] and -10.8% (inactive) in experiment [10]. In [11], the viability increase was -4.12% (inactive). Besides, the RAM network inhibition in experiment [15] is 4.35% (inactive).

For the origin of these results see PubChem BioAssay.
